# In all, about 320,000 compounds went through this assay and about 22,000 (6.9%) were called active. Inconclusive results (about 27%) are left out. Many of the other results were omitted from the sample, so actives are more common in it than they were. Values without a mark were called inactive. Calls come from the whole dose curve; as a rule, active = well fitted inhibition curve with a large enough effect; inconclusive = small, poorly fitted or top-dose-only effect, or another doubt; inactive = no such curve, though single readings can be large or run the other way.
# Experiment: Primary qHTS for delayed death inhibitors of the malarial parasite plastid, 96 hour incubation
# Conditions: P. falciparum luciferase reporter growth; series mostly up to 28.7 µM; activity change, negative = inhibition: at the top concentration
# How it was run: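 Two-generation exposure (96 h) targets delayed-death phenotype. Reporter parasites carrying integrated firefly luciferase, in red cells at 2% hematocrit and 0.05% parasitemia final, kept at 37 C, 5% CO2; luminescence loss indicates inhibition.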
# % is set by controls: 0 for no effect and ±100 for the full control effect; potency is the fitted concentration of half-maximal effect.
SMILES,"activity change, negative = inhibition",Potency
CC(=O)Nc1ccc(NC(=O)c2ccc3c(c2)C(=O)N(c2ccccc2C)C3=O)cc1,-5.53%,
COc1ccc(NC(=O)C2CCCN(S(=O)(=O)c3cccc4cccnc34)C2)cc1 (stereo unspecified),63.6%,
COc1ccc(-c2nnc(SCC(=O)c3cccs3)o2)c(OC)c1,7.45%,
CCCCN1C(=O)C(=O)N(CC(=O)Nc2cccc(C(C)=O)c2)C1=O,-16.1%,
Cn1c2ccccc2c2cc(/C=C(\NC(=O)c3ccccc3)C(=O)NCC(=O)O)ccc21,-24.1%,
Cc1ccc(C)c2[nH]c(=O)c(CN(Cc3cccnc3)C(=S)NCc3ccco3)cc12,,3.7 µM (active)
O=C(OCCN1C(=O)c2ccccc2C1=O)Oc1ccccc1,-2.14%,
Cn1c(=O)[nH]c(=O)c2c1nc(CN(Cc1ccccc1)Cc1ccccc1)n2CCN1CCOCC1,17.7%,
CCC(=O)N1CCc2cc(S(=O)(=O)CCC(=O)N3CCN(c4ccccc4F)CC3)ccc21,29.7%,
COc1ccc(OC)c(NC(=S)N2CCc3ccccc3C2)c1,,4.15 µM (active)
CC(C)c1ccc(C2C(C(=O)c3ccco3)=C(O)C(=O)N2CC2CCCO2)cc1 (stereo unspecified),-16%,
O=C(CNC(=O)Cc1ccccc1)N=Nc1c(O)[nH]c2ccc(Br)cc12,0.113%,
Cn1nccc1NS(=O)(=O)c1ccc(F)cc1,-10.2%,
Cc1ccc(C)c(OCc2cc(C(=O)N3CCN(c4cnccn4)CC3)no2)c1,-41.1%,
Cc1ccc(C(=O)NCC(=O)NCc2cc(=O)n(C)c(=O)n2C)cc1,13.5%,
CCOC(=O)c1cnc(-n2nc(C)cc2C)nc1-n1nc(C)cc1C,26%,
CC(=O)Nc1cccc(C(=O)OCC(=O)c2ccc3c(c2)OCO3)c1,290%,
O=C(Cc1ccc(F)cc1)N/N=C/c1ccc2c(c1)OCO2,94.1%,
CN(C)c1ccc(N/C=C/C(=O)C(F)(F)F)cc1,,6.57 µM (active)
CCn1cc(CN2CCC(C(=O)Nc3cccc(-c4cccc(Cl)c4)c3)CC2)c(C)n1,11.7%,
CC1CC(C)CN(C(=O)C2CC(=O)N(c3ccc(F)cc3)C2)C1 (stereo unspecified),20.3%,
O=C(Cn1nc([N+](=O)[O-])nc1Br)NC1CCCCC1,-21.7%,

SMILES,"activity change, negative = inhibition",Potency
COc1cccc(CC2(CO)CCCN(CC3=Cc4cc(OC)ccc4OC3)C2)c1 (stereo unspecified),-2.4%,
CN1CCN(S(=O)(=O)c2ccc(Nc3ccc(F)cc3)nc2)CC1,-23.9%,
COCCN(CCOC)c1nc(N)c2c(N)nc3c(c2c1C#N)CC(=O)N3Cc1ccc(Cl)cc1,,2.62 µM (active)
O=C(Nc1cccc2ncccc12)c1ccc(-c2ccc(Cl)cc2Cl)o1,12.7%,
CN(CC(=O)Nc1c(Cl)cccc1Cl)C(=O)c1ccncc1,41.8%,
C[C@@H](NC(=O)c1nc[nH]c1C(=O)N1CCN(C(=O)OC(C)(C)C)CC1)c1ccccc1,1.65%,
CCc1c(C)c2ccc(OC3CCCCC3=O)cc2oc1=O (stereo unspecified),101%,
CC(C(=O)N(C)CC(=O)Nc1ccccc1C(F)(F)F)N1C(=O)c2ccccc2C1=O (stereo unspecified),-12.6%,
Clc1ccc(C(Cn2ccnc2)OCc2ccsc2Cl)c(Cl)c1 (stereo unspecified),,6.75 µM (active)
C=CCOc1ccc(/C=C2/C(=O)ON=C2C)cc1OCC,2.1%,
COc1ccc(CN(C)C(=O)Cc2c[nH]c3ccccc23)c(OC)c1OC,5.46%,
O=C(NC1CCCCC1)N1CCc2[nH]c3ccccc3c2C1,,8.28 µM (active)
CN1CCN(c2ccccc2NC(=O)COc2ccc(C3CCCCC3)cc2)CC1,32.9%,
Cc1ccc(F)cc1S(=O)(=O)Nc1cccc(C(=O)N2CCCC(C(N)=O)C2)c1 (stereo unspecified),-2.9%,
O=C(Nn1cnnc1)c1cc(Cl)ccc1Cl,2.88%,
CCN1CCN(CC(=O)Nc2sc3c(c2C#N)CCC3)CC1,8.13%,
Cc1cccn2c(CNCC(C)Oc3cccnc3)c(C(=O)N3CCOCC3)nc12 (stereo unspecified),2.34%,
c1n[nH]c(NCc2ccc3c(c2)OCO3)n1,2.18% [at 5.75 µM],
CC1CN(C2CCCCC2)c2nc3c(c(=O)n(C)c(=O)n3C)n2C1 (stereo unspecified),-6.09%,
CC(=O)Nc1ccc(SC[C@H](Cc2ccccc2)N2CC[C@@H](C)CCC2=O)cc1,,3.29 µM (active)
CCCOc1ccc(Cn2ccnc2)cc1[N+](=O)[O-],0%,
COc1cccc(NC(=O)N2C3CCCC2CC(NC(C)=O)C3)c1 (stereo unspecified),-17.1%,

SMILES,"activity change, negative = inhibition",Potency
O=C(CCc1ccccc1Cl)Nc1ccc(S(=O)(=O)Nc2nccs2)cc1,0.156%,
COc1ccc(C(=O)Nc2c(Cl)cc(Cl)cc2C(=O)N2CCC(C)CC2)cc1,,13.1 µM (active)
COC(=O)C1=C(C)Nc2ncnn2C1c1cccnc1 (stereo unspecified),-15.1%,
CC(C)n1c(COc2ccccc2)nc2ccccc21,30.5%,
CCNC(=O)N1CCN(S(=O)(=O)c2ccc3c(c2)OCCCO3)CC1,-9.41%,
O=C(CN1C(=O)NC2(CCCC2)C1=O)NCC1CCCO1 (stereo unspecified),10.6%,
Cc1sc(NC(=O)c2ccc3ncsc3c2)c(C(N)=O)c1C,202%,
COc1ccc(Cn2c(=S)[nH]c3cc(C(=O)N4CCCCC4)ccc3c2=O)cc1,9.86%,
Cc1c(Cl)cccc1NC(=S)NCC(O)c1ccccc1 (stereo unspecified),0%,
Cc1nc2ccc(S(=O)(=O)NCC(=O)O)cc2s1,,16.5 µM (active)
NC(N)=Nc1nc(-c2ccccc2)c2cc(Cl)ccc2n1,51.4%,
CC(C)C(NS(=O)(=O)c1cccs1)C(=O)Nc1nc(C(C)(C)C)cs1 (stereo unspecified),,13.1 µM (active)
CC(C)Oc1ccc(CCc2n[nH]c(=S)n2Cc2ccccc2)cc1,,2.08 µM (active)
O=C(O)C(c1ccccc1)C1(O)CCCCC1 (stereo unspecified),37.9%,
Cc1sc2ncn(CC(=O)NCCCC(=O)NCc3ccc(F)cc3)c(=O)c2c1C,-22.9%,
CCOC(=O)c1c(NC(=O)c2cccs2)sc(C)c1C,50.7%,
COc1ccc(N2CCN(Cc3cc(=O)oc4ccc5ccccc5c34)CC2)cc1,0%,
Cc1ccc(C)c(S(=O)(=O)Nc2cc(C)on2)c1,36.9%,
Cc1noc(NS(=O)(=O)c2ccc(NC(=O)c3oc4ccc(F)cc4c3C)cc2)c1C,1.56%,
COc1ccc(C(=O)N2CCC(C(=O)Nc3ccc(C)cc3)CC2)cc1,-19.5%,
CNC(=O)C1CC(=O)N(Cc2ccc3c(c2)OCO3)C(=Nc2ccc(F)cc2)S1 (stereo unspecified),,6.57 µM (active)
COc1ccc(CCOC(=O)CNC(=O)c2ccc(Cl)cc2Cl)cc1,-13.4%,

SMILES,"activity change, negative = inhibition",Potency
O=C(Nc1ccc2oc(-c3ccc4ccccc4c3)nc2c1)c1cccs1,,4.65 µM (active)
Cn1c(=O)c2c(ncn2CC(COCc2ccccc2Cl)OCc2ccccc2Cl)n(C)c1=O (stereo unspecified),,9.28 µM (active)
CCCCN(C(=O)C(CCSC)N1C(=O)c2ccccc2C1=O)c1c(N)n(CCC)c(=O)[nH]c1=O (stereo unspecified),-27.8%,
Cn1cnc2c1c(=O)n(Cc1c(Cl)cccc1Cl)c(=O)n2C,-6.67%,
CCOc1ccc(N2CC(C(=O)NCc3ccccn3)CC2=O)cc1 (stereo unspecified),0.718%,
CN1CCN(c2ccc(NC(=O)COc3ccc(Cl)cc3Cl)cc2)CC1,-18.7%,
COc1cc(OC)nc(NC(=O)CCl)n1,,inactive
O=C(O)CCCCCCCCc1cn(CN2C(=O)c3ccccc3C2=O)nn1,91.8%,
O=C(Nc1cccc(Cl)c1N1CCOCC1)c1cccnc1,,9.28 µM (active)
Cc1nc2ccccc2c(=O)n1-c1ccc(F)c(NC(=O)c2cccs2)c1,12%,
C/C(=N\NC(=O)c1ccoc1C)c1ccccc1O,163%,
O=C(CCc1ccc(S(=O)(=O)N2CCOCC2)cc1)NN=C1CCCCCCC1,7.59%,
COc1ccc(-c2nnc(NC(=O)CS(=O)(=O)c3ccc(Cl)cc3)o2)c(OC)c1,,8.28 µM (active)
COc1ccccc1N1CCN(S(=O)(=O)c2ccc(Cl)cc2)CC1,-24.6%,
Cn1c(Nc2ccccc2)cc(=O)n(C)c1=O,11.9%,
CC(C)(C)n1cnnc1Sc1ccc([N+](=O)[O-])cn1,,1.65 µM (active)
C/C(=N/Nc1ccc(Cl)cc1)c1cnnc(-c2ccccc2)n1,,0.522 µM (active)
Cc1ccc(Cc2nnc(SCC(=O)Nc3ccccc3C)[nH]c2=O)cc1,-9.18%,
O=C(Cc1ccccc1)N1CCN(S(=O)(=O)c2ccc([N+](=O)[O-])cc2)CC1,0.489%,
CCN1CCN(Cc2c(O)ccc3c(=O)c(-c4ccc(OC)c(OC)c4)c(C(F)(F)F)oc23)CC1,90%,
NC(=O)Cc1ccc2c(c1)[nH]c1ccccc12,-7.47%,
CC(=O)c1c(N2CCOCC2)nc(=S)n(Cc2ccccc2)c1C,,0.329 µM (active)

SMILES,"activity change, negative = inhibition",Potency
Cn1c2c(c(=O)n(C)c1=O)[C@@H]1c3c(ccc4ccccc34)OC[C@@H]1CO2,43%,
COc1ccc(CC(=O)OC(C)C(=O)Nc2ccc(S(N)(=O)=O)cc2)cc1 (stereo unspecified),36.6%,
O=C(NCCCc1ccccc1)C1CCC(CNc2c(N3CCCCC3)c(=O)c2=O)CC1 (stereo unspecified),-25.3%,
O=C(NC(=S)Nc1ccc(Cl)c(C(=O)O)c1)c1cncc(Br)c1,11.9%,
CC1CC(C)(C)CC2(C1)NC(=O)N(CC(=O)Nc1nccs1)C2=O (stereo unspecified),2.21%,
CC1CCN(c2nc3c(c(=O)[nH]c(=O)n3C)n2CCCc2ccccc2)CC1,,10.4 µM (active)
O=C1c2ccccc2NC(c2ccccc2O)N1NS(=O)(=O)c1ccccc1 (stereo unspecified),0.813%,
CCN(CC)CCCN=C(N)N,45.7%,
COc1cccc(CC(=O)Nc2nc(-c3ccc(OC)c(OC)c3)cs2)c1,-22.7%,
CN(C)c1nccc(NCc2ccccc2)c1C#N,-1%,
COc1ccc(-n2ncc3c(N4CCCc5ccccc54)ncnc32)cc1,,13.1 µM (active)
C/C=C/c1ccc(OCC(=O)OCC(=O)Nc2c(C)nn(-c3ccccc3)c2C)c(OC)c1,9.93%,
COc1ccc(OC)c(C2C3=C(N=c4s/c(=C\c5cccc(O)c5)c(=O)n42)c2ccccc2CC3)c1 (stereo unspecified),,2.08 µM (active)
CCCC(=O)Nc1nnc(-c2ccccc2)o1,3.75%,
CCOC(=O)c1sc2nc(C)nc(SCC(N)=O)c2c1C,-7.55%,
COc1c(O)ccc2c1-c1c3c(cc4c1C(C2)N(C)CC4)OCO3 (stereo unspecified),5.04%,
CC12CN3CCN(CC(C3)/C1=N\NC(=O)c1ccccc1N)C2,104%,
O=C(COc1ccccc1)Nc1cc2c3c(c1)CC(=O)N3CCC2,31%,
